PubChem BioAssay (NCATS)
For part of these data: Entries with a potency or affinity are not part of this list. Activity calls are given as the source filed them. No rule for the calls is given here. Peptide text beside a SMILES is read from it.

Assays:
[1] = Ebola virus entry assay, green fluorescence channel
[2] = Ebola virus entry assay, blue channel fluorescence
[3] = Ebola virus entry assay, green channel fluorescence
[4] = Ebola virus entry assay, reporter ratio channel; AC50: Channel type: primary unless noted; outcome: Channel type: primary unless noted

Measured: efficacy
For efficacy in this document: 0% is about no effect.

Clc1cccc(C(c2ccc3nc[nH]c3c2)n2ccnc2)c1 (stereo unspecified)
inactive: [1] -19.4% | [2] | [3] | [4]

O=C(O)[C@@H](O)[C@H](O)[C@H](O)[C@@H](O)C(=O)O
inactive: [1] -24.9% | [2] | [3] | [4]

COc1cc(/C=C/C(=O)O[C@H]2CC[C@]34C[C@]35CC[C@]3(C)[C@@H]([C@H](C)CCC=C(C)C)CC[C@@]3(C)[C@@H]5CC[C@H]4C2(C)C)ccc1O
inactive: [1] -25.4% | [2] | [3] | [4]

CS(=O)(=O)c1ccc([C@@H](O)[C@@H](CO)NC(=O)C(Cl)Cl)cc1
inactive: [1] -14.2% | [2] | [3] | [4]

Clc1ccccc1N1CCNCC1
inactive: [1] -17.1% | [2] | [3] | [4]

CC(C(=O)O)c1ccc2c(c1)[nH]c1ccc(Cl)cc12 (stereo unspecified)
inactive: [1] -20.7% | [2] | [3] | [4]

Oc1ccc(Cl)c2cccnc12
inactive: [1] -23.9% | [2] | [3] | [4]

Clc1cccc(Cl)c1NC1=NCCN1
inactive: [1] -12.5% | [2] | [3] | [4]

Nc1c[n+](N2CCOCC2)no1
inactive: [1] -8.8% | [2] | [3] | [4]

Cc1cccc(C)c1NC(=O)CC12CCCN1CCC2
inactive: [1] -14.9% | [2] | [3] | [4]

O=C(c1ccco1)N1CCNCC1
inactive: [1] 12.6% | [2] | [3] | [4]

CC(=O)O[C@@H]1CC2C3CCc4cc(OC(=O)c5ccccc5)ccc4C3CCC2(C)[C@H]1OC(C)=O (stereo partly specified)
inactive: [1] 11.6% | [2] | [3] | [4]

Cc1oc(=O)oc1COC(=O)[C@@H]1N2C(=O)[C@@H](NC(=O)[C@H](N)c3ccccc3)[C@H]2SC1(C)C
inactive: [1] -26.8% | [2] | [3] | [4]

CC(N=C(NC#N)Nc1ccncc1)C(C)(C)C (stereo unspecified)
inactive: [1] -23.2% | [2] | [3] | [4]

Cc1cc(CCCOc2c(C)cc(-c3noc(C(F)(F)F)n3)cc2C)on1
inactive: [1] 12.1% | [2] | [3] | [4]

CN(C)CCN(Cc1ccsc1)c1ccccn1
inactive: [1] -18.4% | [2] | [3] | [4]

N[C@@H](COP(=O)(O)O)C(=O)O
inactive: [1] -11.1% | [2] | [3] | [4]

O=C(O)c1[nH]n(-c2ccc(S(=O)(=O)O)cc2)c(=O)c1N=Nc1ccc(S(=O)(=O)O)cc1
inactive: [1] 23% | [2] | [3] | [4]

COc1ccnc(CS(=O)c2nc3ccc(OC(F)F)cc3[nH]2)c1OC (stereo unspecified)
inactive: [1] -31.1% | [2] | [3] | [4]

C[C@]12Cc3cn[nH]c3C[C@@H]1CC[C@@H]1[C@@H]2CC[C@@]2(C)[C@H]1CC[C@]2(C)O
inactive: [1] 8.25% | [2] | [3] | [4]

Oc1ccccc1
inactive: [1] 23.9% | [2] | [3] | [4]

O=S(=O)(O)c1ccc(O)cc1
inactive: [1] 20.2% | [2] | [3] | [4]

CCc1cc(S(=O)(=O)O)c2cc(C(C)C)cccc1-2
inactive: [1] 18.8% | [2] | [3] | [4]

CCOC(=O)c1ccc(N)cc1
inactive: [1] 26.1% | [2] | [3] | [4]

CCOC(=O)C1=C(C)NC(C)=C(C(=O)OC)C1c1cccc([N+](=O)[O-])c1 (stereo unspecified)
inactive: [1] 20.7% | [2] | [3] | [4]

O=C(O)/C=C(\CC(=O)O)C(=O)O
inactive: [1] -11% | [2] | [3] | [4]

CO[C@@H]1[C@@H](OC(N)=O)[C@@H](O)[C@H](Oc2ccc3c(O)c(NC(=O)c4ccc(O)c(CC=C(C)C)c4)c(=O)oc3c2C)OC1(C)C
inactive: [1] 15.5% | [2] | [3] | [4]

O=C(O)Cn1c(=O)n(Cc2ccc(Br)cc2F)c(=O)c2ccc(Cl)cc21
inactive: [1] -18.1% | [2] | [3] | [4]

CCO/C([O-])=N/c1c[n+](N2CCOCC2)no1
inactive: [1] -25.2% | [2] | [3] | [4]

C[C@]12C=CC(=O)C=C1[C@@H](F)C[C@@H]1[C@@H]2[C@@H](O)C[C@@]2(C)[C@H]1CC[C@]2(O)C(=O)CO
inactive: [1] 13.6% | [2] | [3] | [4]

Cc1cc(O)c2ccccc2c1O
inactive: [1] 13.4% | [2] | [3] | [4]

COc1ccc(C(=O)NCc2ccc(OCCN(C)C)cc2)cc1OC
inactive: [1] -7.96% | [2] | [3] | [4]

Cc1ccccc1C(=O)N1CC/C(=N\OS(=O)(=O)O)c2ccc(Cl)cc21
inactive: [1] -25% | [2] | [3] | [4]

CCNC(=O)[C@@H]1CCCN1C(=O)[C@H](CCCN=C(N)N)NC(=O)[C@H](CC(C)C)NC(=O)CNC(=O)[C@H](Cc1ccc(O)cc1)NC(=O)[C@H](CO)NC(=O)[C@H](Cc1c[nH]c2ccccc12)NC(=O)[C@H](Cc1cnc[nH]1)NC(=O)[C@@H]1CCC(=O)N1 (HELM PEPTIDE1{[Glp].H.W.S.Y.G.L.R.P.[CCN[*:1]]}$$$$V2.0)
inactive: [1] 17.9% | [2] | [3] | [4]

Cc1onc(-c2ccccc2)c1C(=O)Cl
inactive: [1] 6.34% | [2] | [3] | [4]

CCCN1CCCC[C@H]1C(=O)Nc1c(C)cccc1C
inactive: [1] 17.3% | [2] | [3] | [4]

CCC(=O)c1c(O)cc(O)cc1O
inactive: [1] 21.1% | [2] | [3] | [4]

NS(=O)(=O)c1cc(C(=O)NN2C[C@H]3[C@H]4CCC(C4)[C@H]3C2)ccc1Cl
inactive: [1] -15.5% | [2] | [3] | [4]

CN=C(NC#N)NCCSCc1csc(N=C(N)N)n1
inactive: [1] -13.8% | [2] | [3] | [4]

CCCC(CCC)(C(=O)OCC)C(=O)OCC
inactive: [1] 21% | [2] | [3] | [4]

CC[C@H](C)[C@H](N)C(=O)O
inactive: [1] -38.6% | [2] | [3] | [4]

CCCc1c(OCCCCc2nn[nH]n2)ccc(C(C)=O)c1O
inactive: [1] 28.7% | [2] | [3] | [4]

Nc1cc(=O)[nH]c(N)n1
inactive: [1] -17.6% | [2] | [3] | [4]

Cc1ccc(S(=O)(=O)NC(=O)NC2CCCCCCC2)cc1
inactive: [1] -10.6% | [2] | [3] | [4]

Cc1cc(OI)c(C(C)C)cc1-c1cc(C(C)C)c(OI)cc1C
inactive: [1] 13.6% | [2] | [3] | [4]

CC(=O)Nc1ncc([N+](=O)[O-])s1
inactive: [1] 20.3% | [2] | [3] | [4]

COc1ccc(NS(=O)(=O)c2ccc(N)cc2)nn1
inactive: [1] 8.59% | [2] | [3] | [4]

Cn1c(=O)c2c(ncn2CCO)n(C)c1=O
inactive: [1] -37.9% | [2] | [3] | [4]

CN(C)CCN1CCN(c2cccc(Cl)c2)C1=O
inactive: [1] -56.2% | [2] | [3] | [4]

CCCCCCCCCCOc1cc2c(=O)c(C(=O)OCC)c[nH]c2cc1OCC
inactive: [1] 11% | [2] | [3] | [4]

O=C(O)Cc1ccc(OCCNC[C@H](O)c2ccccc2)cc1
inactive: [1] -33.3% | [2] | [3] | [4]

CCOC(=O)c1ccc(O)c(O)c1
inactive: [1] -26.2% | [2] | [3] | [4]

O=C(O)CCCCC1CCSS1 (stereo unspecified)
inactive: [1] -16.3% | [2] | [3] | [4]

Cc1cc(=O)n(-c2ccccc2)n1C
inactive: [1] -22% | [2] | [3] | [4]

CC(=O)Nc1ccccc1
inactive: [1] -20.9% | [2] | [3] | [4]

O=C(O)c1cc(=O)c2ccccc2o1
inactive: [1] -28.1% | [2] | [3] | [4]

Nc1ncnc(Nc2ccccc2)n1
inactive: [1] -14.2% | [2] | [3] | [4]

Cc1cc(O)c2c(O)c3c(O)cccc3cc2c1
inactive: [1] 34.7% | [2] | [3] | [4]

O=C(O)CCc1nc2ccccc2[nH]1
inactive: [1] -21.2% | [2] | [3] | [4]

CNC[C@H](O)[C@@H](O)[C@H](O)[C@H](O)CO
inactive: [1] -10.6% | [2] | [3] | [4]

CC(=O)Oc1cccc(O)c1
inactive: [1] -10.5% | [2] | [3] | [4]

OC[C@@H](O)[C@@H](O[C@@H]1O[C@H](CO)[C@H](O)[C@H](O)[C@H]1O)[C@H](O)[C@@H](O)CO
inactive: [1] -17.2% | [2] | [3] | [4]

COc1cccc(OC)c1C(=O)N[C@@H]1C(=O)N2[C@@H]1SC(C)(C)[C@@H]2C(=O)O
inactive: [1] 19.6% | [2] | [3] | [4]

COC(=O)C1=C(C)NC(C)=C(C(=O)OCC(C)=O)C1c1ccccc1[N+](=O)[O-] (stereo unspecified)
inactive: [1] -11.1% | [2] | [3] | [4]

COc1c2occc2cc2ccc(=O)oc12
inactive: [1] -15% | [2] | [3] | [4]

C[C@@H]1CCC[C@H](C)N1
inactive: [1] -7.35% | [2] | [3] | [4]

O=C(Oc1ccccc1C(=O)O)c1ccccc1O
inactive: [1] 10% | [2] | [3] | [4]

CCC(Cc1c(I)cc(I)c(N)c1I)C(=O)O (stereo unspecified)
inactive: [1] -15.6% | [2] | [3] | [4]

CCCCCCCCCCCCOCCO
inactive: [1] -11.3% | [2] | [3] | [4]
